A selection: hits, their analogues and other compounds. The true share with any hit is near 4.9%.
HSP90 refold inh: inhibitors of HSP90 luciferase refolding in rabbit reticulocyte lysate; AID 1789; luciferase refolding luminescence, 3 h; 290,000 tested, 0.91% active; inhibition, % at 5.6 µM;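 active = inhibition above the screen-wide mean plus 3 SD, computed separately per campaign, cut at about 16% in these data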;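 note: 0% = DMSO wells and 100% = 60 µM geldanamycin wells; inhibitors lower the luminescence because luciferase stays unfolded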
HSF1 inh: HSF1 inhibition; NIH3T3-HGL HSE-luciferase, MG132-induced, luminescence 8 h; active compounds read low; activity change, negative = inhibition, % at 7.5 µM (by protocol); 300,000 tested, 0.77% active; AID 2098;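 active = more than half of replicate wells show activity change below -50%, luminescence cut by over half; inconclusive = some wells, but at most half, below -50%; inactive = no replicate well below -50%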;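 note: luciferase reports HSF-1 transcriptional activity via heat shock element; 0% = median of DMSO wells and -100% = zero luminescence signal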
HSF-1 act: increases HSF-1 driven luciferase reporter signal; AID 504408; 300,000 tested, 1.7% active; activation, % at 9 µM; NIH3T3-HGL HSF-1 luciferase reporter, MG132, 8 h; 100% = twice DMSO control signal;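 active = mean replicate activation of at least 50% with a set share of replicates each reaching 50%; inconclusive = only one of those two conditions met; inactive = mean below 50% and too few replicates reaching it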;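 note: 0% = median of the neutral control wells and 100% = twice that signal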
dFosB act: enhances mouse delta FosB homodimer DNA binding | P13346 | purified delta FosB, TAMRA-CDK5 oligo fluorescence polarization; percent of positive-control signal above neutral wells | activation, % at 25 µM | 340,000 tested, 0.99% active | AID 493131;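 active = mean activation above about 17%, with every replicate also reaching it, limit read from the data, passing the limit was not always enough; inconclusive = only one of the two conditions met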
Target sequence (P13346 whole entry, looked up): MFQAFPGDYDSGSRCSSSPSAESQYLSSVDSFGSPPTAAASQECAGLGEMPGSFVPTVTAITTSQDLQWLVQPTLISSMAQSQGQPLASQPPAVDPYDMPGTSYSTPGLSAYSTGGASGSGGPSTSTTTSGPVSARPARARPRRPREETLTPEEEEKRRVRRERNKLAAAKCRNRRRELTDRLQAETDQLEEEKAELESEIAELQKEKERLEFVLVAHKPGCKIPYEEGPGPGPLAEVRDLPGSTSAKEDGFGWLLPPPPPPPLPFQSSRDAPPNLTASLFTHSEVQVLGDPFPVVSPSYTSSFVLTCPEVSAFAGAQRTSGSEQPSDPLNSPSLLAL
Platelet DG rel: platelet dense granule release activity; human platelet-rich plasma, SFLLRN dense granule ATP release, luminescence; inhibition, %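 (compounds screened at 7.5 µM in platelet-rich plasma)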; 300,000 tested, 0.22% active; AID 1663;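 active = mean replicate score, as percent of positive control, at or above 50; inconclusive = mean below 50 but at least one replicate at or above 50; inactive = mean and every replicate below 50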
MPTP block: permeability transition pore inhibition; isolated mouse mitochondria, Ca2+ swelling absorbance, 30 min; inhibition, % at 10 µM; 360,000 tested, 1.4% active;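 active = inhibition of 50% or more, scaled per plate between neutral and stimulator controls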;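 note: 0% = DMSO wells given calcium and 100% = 1 mM EGTA wells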
MPTP counter: membrane potential counter-screen of mitochondrial pore inhibitors; shares compounds with MPTP block; isolated mitochondria, Rhodamine 123 fluorescence; inhibition, % at 10 µM; 5,000 tested, 78% active; in the data active = inhibition above about 22%;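 note: 0% = DMSO vehicle and 100% = positive control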
MPTP swell DR: MPTP inhibition, dose response swelling confirmation | IC50, µM | isolated mitochondria swelling, absorbance | 780 tested, 58% active | shares compounds with MPTP block; in the data active = IC50 below about 20 µM
MPTP cs DR: active in counter-screen for permeability transition pore inhibitors | isolated mitochondria counterscreen, fluorescence read-out | IC50, µM | shares compounds with MPTP block | 780 tested, 49% active; in the data active = IC50 below about 80 µM
* = called active by the depositor; ? = inconclusive; nt = no result given; ! = repeats disagree.

SMILES	HSP90 refold inh	HSF1 inh	HSF-1 act	dFosB act	Platelet DG rel	MPTP block	MPTP counter	others
Cn1nc(-c2ccccc2)cc1NC(=O)Nc1ccc(C(C)(C)C)cc1	0	5	42	-4	12	70*	74*
Fc1ccccc1CNC(=S)Nc1cccc(C(F)(F)F)c1	-3	1	5	-5	-7	74*	97*
COC(=O)c1cccc(NC(=S)Nc2ccc(Cl)c(Cl)c2)c1	0	12	39	0	5	80*	91*
C=CC[C@@H](CC(=O)N[C@@H](CO)Cc1ccccc1)C(=O)N[C@H](C)COC(=O)[C@@H](CC=C)Cc1ccc(F)cc1	nt	nt	nt	2	nt	1	nt
COCCNc1nc2c(c(=O)n(C)c(=O)n2C)n1Cc1cccc(C(F)(F)F)c1	-2	-2	-6	-3	1	82*	71*
CN(c1ccccc1)S(=O)(=O)c1cccc(NC(=O)c2ccc(Cl)c([N+](=O)[O-])c2)c1	nt	nt	nt	-7	nt	95*	84*
Cn1c(=O)c2c(nc(NCCOc3ccc(C(C)(C)C)cc3)n2C)n(C)c1=O	0	-5	3	0	6	101*	6	MPTP swell DR=2.3*;MPTP cs DR=36*
NS(=O)(=O)c1ccc(CCNC(=O)C2CCCCC2)cc1	0	-7	-8	0	1	0	nt
COC(=O)c1cc(NC(=O)c2cc(C(C)(C)C)nn2Cc2ccc(F)cc2)ccc1N1CCOCC1	0	8	37	-7	-8	13	nt
COc1c(Br)cc([N+](=O)[O-])c(OC)c1C(=O)NC(=O)Nc1c(Cl)cccc1Cl	0	nt	nt	-4	nt	4	nt
Fc1cc(NC(=S)NCc2ccc(CNC(=S)Nc3ccc(Cl)c(F)c3)cc2)ccc1Cl	0	14	40	9	3	92*	73*
COc1ccc(NC(=O)c2ccc(-c3ccc(-c4noc(C)n4)cc3C)cc2)cc1N1CCN(C)CC1	nt	nt	nt	21*	nt	81*	-19
CCOc1ccc2nc(NC(=O)Cc3cccs3)sc2c1	3	5	17	-6	-11	0	nt
CCCN1CCN(CCCNC(=O)c2ccccc2NC(=O)C2=C(C)OCCS2)CC1	-4	-3	-1	-4	8	0	nt
CCN(CC(=O)Nc1cccc(OC)c1)c1ncnc2sc(C)c(C)c12	-5	5	20	2	-11	72*	68*
CCOc1ccc(NC(=O)CNC(=O)c2ccc(OC)cc2)cc1	1	-3	-7	-6	2	3	nt
CCOC(=O)NC(=O)CSc1ccccn1	2	0	1	-1	-13	0	nt
O=S(=O)(c1ccccc1)N1N=C(c2cccs2)CC1c1cccc(O)c1 (stereo unspecified)	-3	0	1	-6	1	0	nt
CC(C)N1CCc2c(sc(NC(=O)CCc3ccccc3)c2C(N)=O)C1	1	-10	-3	-6	11	0	nt
N#Cc1ccccc1OCCCN1CCC(C(O)(c2ccccc2)c2ccccc2)CC1	nt	nt	nt	nt	nt	4	nt
COC(=O)C(c1ccccc1)C(C(=O)OC)c1ccccc1 (stereo unspecified)	1	-4	-11	2	4	0	nt
CCN1CCN(Cc2ccc(NC(=O)c3ccc(C)c(NC(=O)C(=O)c4c[nH]c5ccccc45)c3)cc2C(F)(F)F)CC1	3	-41	-52	-14	-1	94*!	-12
O=C(NC1CCCC1)C(c1ccncc1)N(C(=O)c1csnn1)c1ccccc1 (stereo unspecified)	-2	2	-6	-1	1	0	nt
O=c1c2ccccc2c2ccccc2c(=O)n1Cc1ccc2c(c1)OCO2	nt	nt	nt	nt	nt	-1	nt
COc1ccc(C(=O)CSc2[nH]c(=O)cc(C(F)(F)F)c2C#N)cc1	0	3	-3	-6	3	85*	76*
SMILES	HSP90 refold inh	HSF1 inh	HSF-1 act	dFosB act	Platelet DG rel	MPTP block	MPTP counter	others
O=C(O)C(CCC(C(=O)O)c1ccccc1)c1ccccc1 (stereo unspecified)	nt	nt	nt	2	nt	0	nt
O=C(Nc1ccc2oc(-c3ccccc3F)nc2c1)c1ccc([N+](=O)[O-])o1	4	20	28	3	-1	2	nt
COc1ccc(-c2cn(Cc3ccc(C(=O)NCc4ccc(C)cc4)cc3)c(C(C)N)n2)cc1 (stereo unspecified)	nt	22	16	-13	-2	75*	-20	MPTP swell DR=10*;MPTP cs DR=>80
Cc1onc(-c2ccccc2)c1CNC(=O)Nc1cccc(Cl)c1	-3	3	13	-2	-3	78*	85*
CCOc1ccc(S(=O)(=O)NCc2ccncc2)cc1	6	-5	-14	-1	3	99*	85*
CC1(C(=O)Nc2ccc3c(c2)OCO3)CCN1C(=O)Cc1ccc(-c2ccccc2)cc1 (stereo unspecified)	nt	nt	nt	nt	nt	74*	96*
Cc1ccc(F)c(NC(=O)/C(C#N)=C(\O)c2ccc(C(C)(C)C)cc2)c1	-1	-42	-46	-7	-4	83*	71*
CSc1nc(N)nc(SCC(=O)Nc2ccc(Cl)cc2)c1C#N	-3	20	46	6	-12	85*	82*
CC(C)CCNC(=S)Nc1ccc([N+](=O)[O-])cc1	0	1	23	4	-5	98*	85*
Cc1cc(C)nc(/N=C(\N)Nc2ccc(C(C)C)cc2)n1	3	-4	3	-11	-26	53*	56*
CC(C)COc1ccc(CNC(=S)NCc2ccccc2)cc1	0	10	6	1	-1	53*	82*
COc1cc(C(=O)Oc2cccc(C=O)c2)cc(OC)c1OC	-1	-11	-12	-8	0	0	nt
COc1ccc(CC2=CC(=O)c3ccccc3C2=O)cc1	11	19	32	1	17	0	nt
CC(=O)N(C)c1nc(N)n(-c2ccccc2)n1	-4	7	-16	-6	1	107*	-3	MPTP swell DR=>100;MPTP cs DR=>80
Cc1nc(CS(=O)(=O)c2ccc(Cl)cc2)cc(Sc2ccc(Cl)cc2)n1	-3	nt	nt	-6	nt	1	nt
O=[N+]([O-])c1cc(Cl)cc(/C=N/NC(=S)Nc2ccc(S(=O)(=O)N3CCOCC3)cc2)c1O	-2	-2	4	-3	0	72*	26*
COc1ccc(NC(=O)c2c(C)noc2C(C)C)cc1S(=O)(=O)N1CCCCC1	nt	nt	nt	-9	nt	0	nt
